Source: PubChem BioAssay (EPA / NIEHS)
Calls of active or inactive are those of the source. The calls were made as follows: active = hit-call score of the fitted dose curve at least 0.9, where 1 is the maximum; inactive = score below 0.9.

What was measured:
Details in all cases: mRNA level, 48 h; actives raise or lower the signal
[1] = read-out: Broad substrate specificity ATP-binding cassette transporter ABCG2 (Homo sapiens) (UniProt Q9UNQ0); test: LTEA_HepaRG_ABCG2: Life Technologies and Expression Analysis (LTEA) Assay for ABC Transporter (ABCG2) using HepaRG (AID 2283465)
Summary of the method: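 Differentiated HepaRG cells in serum-free induction medium were exposed for 48 h, in duplicate, to eight half-log concentrations up to 100 uM in 0.5% DMSO. ABCG2 mRNA was measured by TaqMan qRT-PCR, normalized to ACTB, GAPDH and POLR2A, and fitted bidirectionally versus DMSO.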

[2] = read-out: ATP-citrate lyase (ACLY), ACLY (gene 47); test: LTEA_HepaRG_ACLY: Life Technologies and Expression Analysis (LTEA) Assay for ATP-citrate lyase (ACLY) using HepaRG (AID 2283466)
Summary of the method: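 Differentiated human HepaRG cells in serum-free induction medium exposed 48 h, in duplicate, to eight half-log concentrations from 100 uM top in 0.5% DMSO; ACLY mRNA measured by qRT-PCR, normalized to ACTB, GAPDH, POLR2A, fitted bidirectionally versus DMSO.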

[3] = read-out: Peroxisomal acyl-coenzyme A oxidase 1 (ACOX1) gene, ACOX1 (gene 51); test: LTEA_HepaRG_ACOX1: Life Technologies and Expression Analysis (LTEA) Assay for Peroxisomal acyl-coenzyme A oxidase 1 (ACOX1) gene using HepaRG (AID 2283467)
Summary of the method: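 Differentiated human HepaRG cells were exposed in duplicate for 48 h in serum-free induction medium to eight half-log concentrations up to 100 uM in 0.5% DMSO. ACOX1 mRNA was then quantified by TaqMan qRT-PCR, normalized to ACTB, GAPDH and POLR2A.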

[4] = read-out: Alkaline Phosphatase, Placental (ALPP) gene, ALPP (gene 250); test: LTEA_HepaRG_ALPP: Life Technologies and Expression Analysis (LTEA) Assay for Alkaline Phosphatase, Placental (ALPP) gene using HepaRG (AID 2283468)
Summary of the method: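 HepaRG cells plated 48 h, then exposed in duplicate for 48 h in serum-free induction medium to 8-point half-log series from 100 uM in 0.5% DMSO. ALPP mRNA by TaqMan qRT-PCR, normalized to ACTB/GAPDH/POLR2A; bidirectional fit versus DMSO.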

[5] = read-out: Bcl-2 (BAD) gene, BAD (gene 572); test: LTEA_HepaRG_BAD: Life Technologies and Expression Analysis (LTEA) Assay for Bcl-2 (BAD) gene using HepaRG (AID 2283469)
Summary of the method: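 Differentiated human HepaRG cells in serum-free induction medium were exposed in duplicate for 48 h to eight concentrations (top 100 uM, half-log steps, 0.5% DMSO). BAD mRNA was quantified by qRT-PCR normalised to ACTB, GAPDH and POLR2A, with bidirectional fitting versus DMSO.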

[6] = read-out: Bcl-2 (BAX) gene, BAX (gene 581); test: LTEA_HepaRG_BAX: Life Technologies and Expression Analysis (LTEA) Assay for Bcl-2 (BAX) gene using HepaRG (AID 2283470)
Summary of the method: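 Differentiated HepaRG cells exposed 48 h in serum-free induction medium, eight half-log concentrations from 100 uM, in duplicate, 0.5% DMSO vehicle. BAX mRNA by TaqMan qRT-PCR, normalised to ACTB, GAPDH and POLR2A.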

[7] = read-out: adenosine kinase (ADK) gene, ADK (gene 132); test: LTEA_HepaRG_ADK: Life Technologies and Expression Analysis (LTEA) Assay for adenosine kinase (ADK) gene using HepaRG (AID 2283471)
Summary of the method: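 Read-out is ADK transcript level measured by qRT-PCR and normalised to three housekeeping genes. Cells are human HepaRG, dosed for 48 h at up to 100 uM in 0.5% DMSO. Gain or loss of signal is fitted against DMSO controls.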

[8] = read-out: Alpha-fetoprotein (AFP) gene, AFP (gene 174); test: LTEA_HepaRG_AFP: Life Technologies and Expression Analysis (LTEA) Assay for Alpha-fetoprotein (AFP) gene using HepaRG (AID 2283472)
Summary of the method: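 Differentiated human HepaRG cells exposed 48 h in serum-free induction medium, 8-point half-log series from 100 uM in 0.5% DMSO, duplicate. AFP mRNA by qRT-PCR, normalized to ACTB, GAPDH, POLR2A; bidirectional fit vs DMSO.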

BCL2L11 (gene 10018) = test: LTEA_HepaRG_BCL2L11: Life Technologies and Expression Analysis (LTEA) Assay for Bcl-2 (BCL2L11) gene using HepaRG (AID 2283473)
Summary of the method: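 Differentiated human HepaRG cells were exposed 48 h in serum-free induction medium to eight half-log concentrations up to 100 uM in 0.5% DMSO, in duplicate. BCL2L11 mRNA was quantified by TaqMan qRT-PCR, normalized to ACTB, GAPDH and POLR2A; induction or repression fitted versus DMSO.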

[9] = read-out: Apolipoprotein A-V (APOA5) gene, APOA5 (gene 116519); test: LTEA_HepaRG_APOA5: Life Technologies and Expression Analysis (LTEA) Assay for Apolipoprotein A-V (APOA5) gene using HepaRG (AID 2283474)
Summary of the method: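 Differentiated HepaRG cells in serum-free induction medium, exposed 48 h in duplicate to eight half-log concentrations topping at 100 uM (0.5% DMSO). APOA5 mRNA by Fluidigm TaqMan qRT-PCR, normalized to ACTB, GAPDH and POLR2A; bidirectional fit versus DMSO.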

[10] = read-out: Apoptosis regulator Bcl-2 (Homo sapiens) (UniProt P10415); test: LTEA_HepaRG_BCL2: Life Technologies and Expression Analysis (LTEA) Assay for Bcl-2 gene using HepaRG (AID 2283475)
Summary of the method: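 Differentiated human HepaRG cells in serum-free induction medium exposed 48 h, in duplicate, to 8-point half-log series from 100 uM in 0.5% DMSO. BCL2 mRNA by qRT-PCR (TaqMan/Fluidigm), normalized to ACTB, GAPDH, POLR2A; bidirectional fit against DMSO.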

[11] = read-out: Bcl-2 (BID) gene, BID (gene 637); test: LTEA_HepaRG_BID: Life Technologies and Expression Analysis (LTEA) Assay for Bcl-2 (BID) gene using HepaRG (AID 2283476)
Summary of the method: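 Gene expression by qRT-PCR in HepaRG cells after 48 h exposure, duplicate wells, eight half-log concentrations topping at 100 uM in 0.5% DMSO. Normalized to ACTB, GAPDH, POLR2A; bidirectional fitting relative to DMSO.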

Caspase-3 (Homo sapiens) = Caspase-3 (Homo sapiens) (UniProt P42574); test: LTEA_HepaRG_CASP3: Life Technologies and Expression Analysis (LTEA) Assay for cysteine-aspartic acid protease (CASP3) using HepaRG (AID 2283477)
Chain of Caspase-3 (Homo sapiens) (P42574 whole entry, looked up): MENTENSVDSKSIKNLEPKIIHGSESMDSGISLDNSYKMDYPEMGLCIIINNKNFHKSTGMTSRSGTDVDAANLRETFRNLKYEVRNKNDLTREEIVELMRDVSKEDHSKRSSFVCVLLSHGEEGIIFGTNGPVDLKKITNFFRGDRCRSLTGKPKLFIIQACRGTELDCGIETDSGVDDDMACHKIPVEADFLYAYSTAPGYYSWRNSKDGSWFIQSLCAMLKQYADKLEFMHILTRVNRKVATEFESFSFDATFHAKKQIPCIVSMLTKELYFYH
Summary of the method: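 Differentiated HepaRG cells, plated 48 h, were treated in duplicate in serum-free induction medium for 48 h with eight half-log concentrations up to 100 uM in 0.5% DMSO. CASP3 mRNA measured by qRT-PCR, normalized to ACTB, GAPDH, POLR2A.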

[12] = read-out: Cytochrome P450 (CYP24A1), CYP24A1 (gene 1591); test: LTEA_HepaRG_CYP24A1: Life Technologies and Expression Analysis (LTEA) Assay for Cytochrome P450 (CYP24A1) using HepaRG (AID 2283478)
Summary of the method: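 HepaRG cells plated 48 h, then exposed in duplicate in serum-free induction medium for 48 h to 8-point half-log series from 100 uM in 0.5% DMSO. CYP24A1 mRNA by Fluidigm qRT-PCR, normalized to ACTB, GAPDH, POLR2A; bidirectional fit versus DMSO.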

[13] = read-out: Cytochrome P450 (CYP1A2), CYP1A2 (gene 1544); test: LTEA_HepaRG_CYP1A2: Life Technologies and Expression Analysis (LTEA) Assay for Cytochrome P450 (CYP1A2) using HepaRG (AID 2283479)
Summary of the method: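 Differentiated human HepaRG cells in serum-free induction medium exposed 48 hours in duplicate to 8 half-log concentrations from 100 uM, 0.5% DMSO. CYP1A2 mRNA quantified by qRT-PCR, normalized to ACTB, GAPDH and POLR2A; bidirectional fitting versus DMSO.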

[14] = read-out: cysteine-aspartic acid protease (CASP8), CASP8 (gene 841); test: LTEA_HepaRG_CASP8: Life Technologies and Expression Analysis (LTEA) Assay for cysteine-aspartic acid protease (CASP8) using HepaRG (AID 2283480)
Summary of the method: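 Differentiated human HepaRG cells, plated 48 h then switched to serum-free induction medium, were exposed in duplicate for 48 h to 8 half-log concentrations up to 100 uM in 0.5% DMSO. CASP8 mRNA was quantified by qRT-PCR, normalized to ACTB/GAPDH/POLR2A.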

[15] = read-out: Cytochrome P450 (CYP2B6), CYP2B6 (gene 1555); test: LTEA_HepaRG_CYP2B6: Life Technologies and Expression Analysis (LTEA) Assay for Cytochrome P450 (CYP2B6) using HepaRG (AID 2283481)
Summary of the method: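 Differentiated human HepaRG cells in serum-free induction medium, dosed in duplicate for 48 h over 8 half-log concentrations topping at 100 uM (0.5% DMSO). CYP2B6 mRNA measured by TaqMan qRT-PCR, normalized to ACTB, GAPDH, POLR2A; bidirectional fit versus DMSO.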

[16] = read-out: Cytochrome P450 2C19 (Homo sapiens) (UniProt P33261); test: LTEA_HepaRG_CYP2C19: Life Technologies and Expression Analysis (LTEA) Assay for CYP2C19 using HepaRG (AID 2283482)
Summary of the method: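 Differentiated HepaRG cells in serum-free induction medium exposed 48 h in duplicate, 8 concentrations from 100 uM by half-log steps in 0.5% DMSO. CYP2C19 mRNA measured by TaqMan qRT-PCR, normalized to ACTB, GAPDH, POLR2A. Bidirectional fit versus DMSO.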

CYP2C8 (gene 1558) = test: LTEA_HepaRG_CYP2C8: Life Technologies and Expression Analysis (LTEA) Assay for CYP2C8 using HepaRG (AID 2283483)
Summary of the method: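 Differentiated human HepaRG cells were exposed for 48 h in serum-free induction medium to eight half-log concentrations up to 100 uM in 0.5% DMSO, in duplicate. CYP2C8 mRNA was measured by TaqMan qRT-PCR, normalized to ACTB, GAPDH and POLR2A, and fitted bidirectionally against DMSO.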

Measured: AC50

Chain of Apoptosis regulator Bcl-2 (Homo sapiens) (P10415 whole entry, looked up): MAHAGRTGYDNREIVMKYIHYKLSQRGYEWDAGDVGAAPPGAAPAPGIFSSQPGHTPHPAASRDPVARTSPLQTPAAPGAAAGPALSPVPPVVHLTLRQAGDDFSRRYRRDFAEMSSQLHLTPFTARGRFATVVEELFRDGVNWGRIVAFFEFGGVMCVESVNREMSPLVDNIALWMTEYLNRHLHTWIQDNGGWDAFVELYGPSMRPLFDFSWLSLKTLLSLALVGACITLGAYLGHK
Chain of Cytochrome P450 2C19 (Homo sapiens) (P33261 whole entry, looked up): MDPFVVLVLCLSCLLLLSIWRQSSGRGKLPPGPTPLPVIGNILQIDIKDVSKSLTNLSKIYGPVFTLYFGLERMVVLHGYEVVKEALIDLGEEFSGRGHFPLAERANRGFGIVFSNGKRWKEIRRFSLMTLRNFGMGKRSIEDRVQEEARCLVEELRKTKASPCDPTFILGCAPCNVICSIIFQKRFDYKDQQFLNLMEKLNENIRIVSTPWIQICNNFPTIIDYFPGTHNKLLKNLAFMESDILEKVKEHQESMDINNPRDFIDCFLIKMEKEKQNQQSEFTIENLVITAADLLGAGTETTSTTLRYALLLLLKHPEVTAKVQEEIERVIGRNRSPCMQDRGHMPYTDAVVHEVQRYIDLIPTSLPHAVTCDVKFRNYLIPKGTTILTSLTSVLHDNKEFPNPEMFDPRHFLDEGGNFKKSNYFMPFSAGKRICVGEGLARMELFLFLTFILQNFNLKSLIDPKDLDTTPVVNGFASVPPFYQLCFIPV
Chain of Broad substrate specificity ATP-binding cassette transporter ABCG2 (Homo sapiens) (Q9UNQ0 whole entry, looked up): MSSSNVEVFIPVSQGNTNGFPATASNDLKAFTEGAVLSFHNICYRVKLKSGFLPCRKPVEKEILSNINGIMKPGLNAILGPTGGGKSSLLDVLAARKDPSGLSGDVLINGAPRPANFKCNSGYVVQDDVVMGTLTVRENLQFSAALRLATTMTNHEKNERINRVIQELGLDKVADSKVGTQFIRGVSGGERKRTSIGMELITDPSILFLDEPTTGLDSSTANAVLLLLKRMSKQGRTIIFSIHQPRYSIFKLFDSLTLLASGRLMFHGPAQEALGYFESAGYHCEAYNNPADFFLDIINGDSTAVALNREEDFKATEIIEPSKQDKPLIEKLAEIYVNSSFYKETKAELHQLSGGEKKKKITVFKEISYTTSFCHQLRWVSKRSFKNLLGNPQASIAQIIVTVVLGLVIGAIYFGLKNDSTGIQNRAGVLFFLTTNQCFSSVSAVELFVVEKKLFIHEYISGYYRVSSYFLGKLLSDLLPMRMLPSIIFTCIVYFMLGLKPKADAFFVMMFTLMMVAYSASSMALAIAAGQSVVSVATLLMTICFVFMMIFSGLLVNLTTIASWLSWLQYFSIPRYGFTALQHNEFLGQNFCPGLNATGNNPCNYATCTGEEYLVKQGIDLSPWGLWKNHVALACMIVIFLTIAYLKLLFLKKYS

CC(C)(O)c1ccc(CNC(=O)c2cccnc2Oc2ccc3nonc3c2)cc1
active: [13] 50 µM | [15] 0.987 µM | [16] 12.1 µM | CYP2C8 (gene 1558) 13 µM
inactive: all other assays above

CC1(C)NC(=O)N(c2ccc([N+](=O)[O-])c(C(F)(F)F)c2)C1=O
active: [1] 29.3 µM | [2] 76.5 µM | [3] 63.7 µM | [4] 50 µM | [8] 80.5 µM | [9] 67.9 µM | [10] 78.9 µM | [13] 85.5 µM | [15] 81.4 µM | [16] 12.4 µM | CYP2C8 (gene 1558) 85.5 µM
inactive: [5] | [6] | [7] | BCL2L11 (gene 10018) | Caspase-3 (Homo sapiens) | [12] | [14]

O=C1CCC(C2CCCCC2)CC1
active: [13] 72.5 µM
not listed: [11]
inactive: all other assays above
